# Measurements: the supplement of paper PMC10849652
# Targets with a hit are over-represented here; the source holds about 7,900 in all. About 0.6% of all pairs of compound and target were hits. A number with no mark means an inactive call.
# How the values were obtained:
# Test in all cases: log2 fold change, soluble protein after heating vs DMSO (PISA); higher = thermal stabilisation; K562 cells, 10 uM, 30 min; active = over 0.2 and 3.5 SD of the protein, either way, in both replicates (recomputed)
# [1] = compound: COC1=CC=C(C=C1)CN2C=CC3=C2C=C(C=C3)C(=O)NO
# Procedure, shortened: (§1)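 For each measurement, 10 μM compound was applied for 30 min to K562 cells at 2×10^6 cells/mL. Aliquots were heated for 3 min across 48°C-58°C, pooled, and extracted in PBS with 0.5% NP-40 at 4°C; the supernatant after 21,000xg for 90 min was soluble protein. This was quantified by TMTpro 16plex LC-MS/MS with channel sums equalised, and thermal stability was reported relative to control samples from duplicates, on a log2 fold-change scale.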
# filanesib = compound: CON(C)C(=O)N1N=C(c2cc(F)ccc2F)S[C@@]1(CCCN)c1ccccc1 [filanesib]
# Procedure, shortened: as §1
# zotarolimus = compound: CO[C@H]1C[C@@H]2CC[C@@H](C)[C@@](O)(O2)C(=O)C(=O)N2CCCC[C@H]2C(=O)O[C@H]([C@H](C)C[C@@H]2CC[C@H](n3cnnn3)[C@H](OC)C2)CC(=O)[C@H](C)/C=C(\C)[C@@H](O)[C@@H](OC)C(=O)[C@H](C)C[C@H](C)/C=C/C=C/C=C/1C [zotarolimus]
# Procedure, shortened: as §1
# idasanutlin = compound: COc1cc(C(=O)O)ccc1NC(=O)[C@@H]1N[C@@H](CC(C)(C)C)[C@](C#N)(c2ccc(Cl)cc2F)[C@H]1c1cccc(Cl)c1F [idasanutlin]
# Procedure, shortened: as §1
# alisertib = compound: COc1cc(Nc2ncc3c(n2)-c2ccc(Cl)cc2C(c2c(F)cccc2OC)=NC3)ccc1C(=O)O [alisertib]
# Procedure, shortened: as §1
# [2] = compound: COc1cc2nc(-c3cc(F)ccc3O)nc(N[C@@H]3CNC[C@H]3C(C)(C)O)c2cc1OC
# Procedure, shortened: as §1
# gefitinib = compound: COc1cc2ncnc(Nc3ccc(F)c(Cl)c3)c2cc1OCCCN1CCOCC1 [gefitinib]
# Procedure, shortened: as §1
# [3] = compound: COc1cccc2cc(-c3nc([C@H]4CC[C@H](C(=O)O)CC4)n4ncnc(N)c34)[nH]c12
# Procedure, shortened: as §1
# lapatinib = compound: CS(=O)(=O)CCNCc1ccc(-c2ccc3ncnc(Nc4ccc(OCc5cccc(F)c5)c(Cl)c4)c3c2)o1 [lapatinib]
# Procedure, shortened: as §1
# pictilisib = compound: CS(=O)(=O)N1CCN(Cc2cc3nc(-c4cccc5[nH]ncc45)nc(N4CCOCC4)c3s2)CC1 [pictilisib]
# Procedure, shortened: as §1
# Chain of UniProt Q14C86 (Q14C86 whole entry, looked up): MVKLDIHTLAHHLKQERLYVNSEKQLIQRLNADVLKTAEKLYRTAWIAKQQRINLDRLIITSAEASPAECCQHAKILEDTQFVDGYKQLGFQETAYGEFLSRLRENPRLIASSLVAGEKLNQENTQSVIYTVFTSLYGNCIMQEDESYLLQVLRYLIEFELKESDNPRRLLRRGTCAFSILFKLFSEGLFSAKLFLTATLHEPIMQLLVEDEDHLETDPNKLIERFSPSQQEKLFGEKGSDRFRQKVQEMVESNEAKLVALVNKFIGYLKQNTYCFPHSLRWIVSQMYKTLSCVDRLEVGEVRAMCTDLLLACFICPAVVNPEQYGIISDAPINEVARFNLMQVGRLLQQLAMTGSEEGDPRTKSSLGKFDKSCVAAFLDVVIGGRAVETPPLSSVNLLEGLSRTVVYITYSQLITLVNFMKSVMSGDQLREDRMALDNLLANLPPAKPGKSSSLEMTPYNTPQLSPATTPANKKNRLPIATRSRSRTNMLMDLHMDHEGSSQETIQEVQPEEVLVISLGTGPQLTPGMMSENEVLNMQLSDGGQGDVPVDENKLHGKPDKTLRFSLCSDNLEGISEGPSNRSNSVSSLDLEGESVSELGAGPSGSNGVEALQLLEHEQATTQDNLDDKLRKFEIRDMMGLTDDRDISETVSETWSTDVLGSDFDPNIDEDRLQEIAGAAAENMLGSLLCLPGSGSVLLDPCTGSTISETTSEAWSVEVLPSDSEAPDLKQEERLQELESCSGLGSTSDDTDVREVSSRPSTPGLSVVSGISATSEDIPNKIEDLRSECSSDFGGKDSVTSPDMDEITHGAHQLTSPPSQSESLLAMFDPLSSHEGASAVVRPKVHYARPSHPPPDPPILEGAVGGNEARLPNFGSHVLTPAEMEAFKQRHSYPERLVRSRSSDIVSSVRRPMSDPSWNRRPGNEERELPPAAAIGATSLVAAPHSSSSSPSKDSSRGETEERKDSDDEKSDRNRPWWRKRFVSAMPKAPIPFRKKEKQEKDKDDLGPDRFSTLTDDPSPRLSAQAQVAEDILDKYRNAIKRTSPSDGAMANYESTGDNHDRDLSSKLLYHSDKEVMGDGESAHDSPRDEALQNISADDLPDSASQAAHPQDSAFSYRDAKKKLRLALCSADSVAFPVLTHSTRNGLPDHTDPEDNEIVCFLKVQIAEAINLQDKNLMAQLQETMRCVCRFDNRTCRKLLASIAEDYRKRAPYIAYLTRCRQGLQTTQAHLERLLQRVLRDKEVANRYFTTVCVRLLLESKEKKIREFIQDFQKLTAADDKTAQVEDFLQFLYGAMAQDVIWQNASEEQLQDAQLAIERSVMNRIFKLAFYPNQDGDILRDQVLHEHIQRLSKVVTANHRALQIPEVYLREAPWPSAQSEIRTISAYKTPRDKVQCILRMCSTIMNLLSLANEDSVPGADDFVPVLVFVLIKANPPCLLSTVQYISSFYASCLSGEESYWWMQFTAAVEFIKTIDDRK
# Chain of UniProt Q9UKN8 (Q9UKN8 whole entry, looked up): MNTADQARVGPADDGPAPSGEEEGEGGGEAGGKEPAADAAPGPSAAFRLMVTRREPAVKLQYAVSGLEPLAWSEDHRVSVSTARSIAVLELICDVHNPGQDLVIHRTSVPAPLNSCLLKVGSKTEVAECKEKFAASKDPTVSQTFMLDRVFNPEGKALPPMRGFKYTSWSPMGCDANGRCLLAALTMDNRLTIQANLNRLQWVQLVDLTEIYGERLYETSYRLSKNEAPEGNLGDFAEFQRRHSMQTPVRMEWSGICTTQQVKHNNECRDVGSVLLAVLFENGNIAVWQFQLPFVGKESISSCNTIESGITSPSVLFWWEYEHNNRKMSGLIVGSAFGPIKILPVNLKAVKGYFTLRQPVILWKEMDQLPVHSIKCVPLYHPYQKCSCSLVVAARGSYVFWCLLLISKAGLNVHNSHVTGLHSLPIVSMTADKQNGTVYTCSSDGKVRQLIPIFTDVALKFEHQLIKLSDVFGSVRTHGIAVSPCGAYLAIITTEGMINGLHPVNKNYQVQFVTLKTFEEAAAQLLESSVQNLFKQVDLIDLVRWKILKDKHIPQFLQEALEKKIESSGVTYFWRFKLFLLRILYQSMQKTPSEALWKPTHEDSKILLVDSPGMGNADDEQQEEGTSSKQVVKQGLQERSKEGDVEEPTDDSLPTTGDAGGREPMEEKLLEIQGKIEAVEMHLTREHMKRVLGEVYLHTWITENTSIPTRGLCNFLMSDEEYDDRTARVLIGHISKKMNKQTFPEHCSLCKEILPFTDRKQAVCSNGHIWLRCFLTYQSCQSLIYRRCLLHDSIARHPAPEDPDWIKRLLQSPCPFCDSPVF
# Chain of UniProt Q9UKD1 (Q9UKD1 whole entry, looked up): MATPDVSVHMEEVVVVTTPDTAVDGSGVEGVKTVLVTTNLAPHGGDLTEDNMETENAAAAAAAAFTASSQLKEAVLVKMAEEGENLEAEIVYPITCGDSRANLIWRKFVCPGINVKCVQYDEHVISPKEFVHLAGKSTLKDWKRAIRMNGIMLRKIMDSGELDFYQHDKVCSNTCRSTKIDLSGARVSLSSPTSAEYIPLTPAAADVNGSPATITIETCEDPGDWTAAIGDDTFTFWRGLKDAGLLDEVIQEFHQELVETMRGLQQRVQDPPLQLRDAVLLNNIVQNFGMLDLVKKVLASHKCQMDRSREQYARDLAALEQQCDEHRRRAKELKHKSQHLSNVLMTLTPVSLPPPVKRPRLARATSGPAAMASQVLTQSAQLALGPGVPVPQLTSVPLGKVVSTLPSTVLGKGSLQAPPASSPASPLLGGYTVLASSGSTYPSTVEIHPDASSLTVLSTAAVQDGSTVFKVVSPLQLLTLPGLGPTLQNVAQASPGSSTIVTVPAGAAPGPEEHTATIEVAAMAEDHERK
# Chain of UniProt Q9NVI1 (Q9NVI1 whole entry, looked up): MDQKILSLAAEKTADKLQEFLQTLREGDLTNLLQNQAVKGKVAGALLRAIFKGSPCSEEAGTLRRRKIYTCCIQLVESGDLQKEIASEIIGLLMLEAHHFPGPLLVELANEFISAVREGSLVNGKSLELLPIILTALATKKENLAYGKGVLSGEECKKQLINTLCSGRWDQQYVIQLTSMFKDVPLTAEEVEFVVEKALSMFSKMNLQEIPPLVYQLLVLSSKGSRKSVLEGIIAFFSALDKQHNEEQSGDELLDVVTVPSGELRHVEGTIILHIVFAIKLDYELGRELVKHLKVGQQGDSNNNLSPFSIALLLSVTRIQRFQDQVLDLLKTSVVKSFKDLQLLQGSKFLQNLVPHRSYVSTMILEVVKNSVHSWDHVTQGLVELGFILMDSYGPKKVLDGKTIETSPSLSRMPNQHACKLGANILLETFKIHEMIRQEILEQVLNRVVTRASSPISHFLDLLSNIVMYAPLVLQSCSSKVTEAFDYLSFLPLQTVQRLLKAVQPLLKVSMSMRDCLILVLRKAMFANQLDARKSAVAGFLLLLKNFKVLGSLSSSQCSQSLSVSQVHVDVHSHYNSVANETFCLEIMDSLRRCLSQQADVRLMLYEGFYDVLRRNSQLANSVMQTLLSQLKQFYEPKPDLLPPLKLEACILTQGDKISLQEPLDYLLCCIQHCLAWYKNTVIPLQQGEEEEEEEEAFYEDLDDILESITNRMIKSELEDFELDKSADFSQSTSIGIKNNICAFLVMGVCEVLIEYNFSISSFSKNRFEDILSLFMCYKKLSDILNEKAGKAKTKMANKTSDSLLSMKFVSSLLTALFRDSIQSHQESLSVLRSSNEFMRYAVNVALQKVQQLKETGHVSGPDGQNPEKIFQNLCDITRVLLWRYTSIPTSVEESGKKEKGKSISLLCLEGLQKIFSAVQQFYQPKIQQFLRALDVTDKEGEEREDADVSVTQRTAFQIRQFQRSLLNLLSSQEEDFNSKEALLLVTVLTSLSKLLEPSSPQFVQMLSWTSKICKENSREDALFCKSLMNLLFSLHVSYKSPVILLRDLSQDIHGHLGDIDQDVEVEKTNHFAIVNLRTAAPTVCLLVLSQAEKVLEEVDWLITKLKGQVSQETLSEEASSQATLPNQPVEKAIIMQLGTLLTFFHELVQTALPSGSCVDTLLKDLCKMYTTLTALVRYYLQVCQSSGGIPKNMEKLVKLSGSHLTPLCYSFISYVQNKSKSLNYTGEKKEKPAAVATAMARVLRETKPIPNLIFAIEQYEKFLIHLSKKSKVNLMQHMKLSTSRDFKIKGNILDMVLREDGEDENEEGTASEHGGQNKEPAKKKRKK
# Chain of UniProt Q92947 (Q92947 whole entry, looked up): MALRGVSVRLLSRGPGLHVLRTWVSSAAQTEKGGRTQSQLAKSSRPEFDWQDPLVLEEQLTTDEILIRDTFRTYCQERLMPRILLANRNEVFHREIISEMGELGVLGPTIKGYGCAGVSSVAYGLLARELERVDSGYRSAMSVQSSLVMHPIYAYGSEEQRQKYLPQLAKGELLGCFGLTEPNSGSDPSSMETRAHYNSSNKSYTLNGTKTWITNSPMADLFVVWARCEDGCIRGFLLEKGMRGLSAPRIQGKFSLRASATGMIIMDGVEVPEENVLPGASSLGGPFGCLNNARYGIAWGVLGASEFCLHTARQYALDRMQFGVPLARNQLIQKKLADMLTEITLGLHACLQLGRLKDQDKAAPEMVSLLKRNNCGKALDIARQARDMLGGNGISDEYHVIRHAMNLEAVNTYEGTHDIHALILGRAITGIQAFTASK
# Chain of UniProt Q13907 (Q13907 whole entry, looked up): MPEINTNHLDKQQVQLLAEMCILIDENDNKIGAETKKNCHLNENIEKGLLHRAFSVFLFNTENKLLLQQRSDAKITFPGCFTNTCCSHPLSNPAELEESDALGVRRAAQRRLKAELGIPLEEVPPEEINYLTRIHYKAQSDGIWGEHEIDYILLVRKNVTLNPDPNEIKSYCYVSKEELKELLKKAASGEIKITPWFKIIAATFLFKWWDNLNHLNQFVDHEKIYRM
# Chain of UniProt O15347 (O15347 whole entry, looked up): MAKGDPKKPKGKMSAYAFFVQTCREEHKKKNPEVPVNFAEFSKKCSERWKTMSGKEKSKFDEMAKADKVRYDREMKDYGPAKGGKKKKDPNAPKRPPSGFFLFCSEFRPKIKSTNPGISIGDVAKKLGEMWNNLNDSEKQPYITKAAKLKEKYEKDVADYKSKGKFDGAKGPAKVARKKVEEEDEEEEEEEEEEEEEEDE
Target,log2 fold change [1],log2 fold change (filanesib),log2 fold change (zotarolimus),log2 fold change (idasanutlin),log2 fold change (alisertib),log2 fold change [2],log2 fold change (gefitinib),log2 fold change [3],log2 fold change (lapatinib),log2 fold change (pictilisib)
GCDH (UniProt Q92947),0.02,-0.081,0.027,-0.066,-0.066,-0.011,0.042,0.016,-0.004,-0.02
GCSH (UniProt P23434),-0.086,-0.029,0.014,-0.024,0.154,0.03,0.003,0.001,-0.028,-0.078
ICAM1 (UniProt P05362),-0.018,0.132,-0.038,0.042,0.002,0.08,0.029,0.104,-0.028,0
GTF2H3 (UniProt Q13889),-0.031,0.062,-0.04,-0.077,-0.155,0.016,0,0.041,0.056,-0.089
GNAI3 (UniProt P08754),-0.041,-0.002,-0.081,-0.004,-0.124,0.066,0.118,-0.013,0.009,0.059
HSPA8 (UniProt E9PK54),0.011,0.033,-0.015,-0.037,-0.186,-0.208,-0.077,-0.002,0.17,-0.071
FANCI (UniProt Q9NVI1),0.004,-0.189,-0.01,-0.014,-0.015,-0.113,-0.034,0.033,0.001,0
HAT1 (UniProt O14929),0.14,-0.049,0.075,0.055,0.019,0.066,0.008,-0.014,-0.002,-0.076
FKBP4 (UniProt Q02790),0.015,-0.066,0.077,-0.048,-0.018,0.031,0.008,0.009,-0.062,0.027
IGF2BP2 (UniProt Q9Y6M1),-0.111,0.301,0.104,0.136,-0.103,-0.105,0.007,-0.113,0.046,-0.043
IFRD1 (UniProt O00458),-0.07,-0.017,0.071,-0.042,-0.008,-0.25,0.199,0.253,0.069,0.214
FLNA (UniProt P21333),0.042,0.026,0.043,-0.066,0.036,0.039,0.03,-0.095,-0.049,0.031
GALNT2 (UniProt Q10471),0.018,-0.025,0.043,-0.065,-0.03,-0.042,0.059,-0.012,0.036,-0.01
GNL1 (UniProt P36915),0.047,-0.066,0.049,-0.056,-0.107,0.039,0.031,0.061,0.011,0.04
GAGE12F (UniProt P0CL80),-0.007,0.02,-0.054,0.055,-0.312,-0.02,-0.03,0.123,-0.028,0.108
FUBP3 (UniProt Q96I24),0.129,0.055,-0.072,0.049,0.034,0.165,-0.049,0.009,0.006,-0.062

Target,log2 fold change [1],log2 fold change (filanesib),log2 fold change (zotarolimus),log2 fold change (idasanutlin),log2 fold change (alisertib),log2 fold change [2],log2 fold change (gefitinib),log2 fold change [3],log2 fold change (lapatinib),log2 fold change (pictilisib)
HMGB3 (UniProt O15347),0.037,-0.001,0.012,0.045,-0.064,-0.031,-0.033,0,0.062,-0.044
HEXA (UniProt P06865),0.028,-0.066,-0.015,-0.012,-0.095,0.01,-0.005,0.035,0,0.03
GTF3C5 isoform 3 (UniProt Q9Y5Q8),-0.115,-0.039,0.116,-0.068,0.064,0.024,-0.003,-0.034,0.13,-0.148
HBA1 (UniProt P69905),-0.037,0.02,0.068,-0.044,-0.093,-0.154,0.032,0.079,0.036,-0.088
IDI1 isoform 2 (UniProt Q13907),-0.314 (active),0.026,0.033,-0.006,-0.003,0.007,0.024,0.039,-0.014,0.089
GTF3C4 (UniProt Q9UKN8),-0.038,0.034,0.019,-0.003,-0.032,0.007,0.058,-0.011,0.029,0.028
GMEB2 (UniProt Q9UKD1),-0.027,0.04,0.03,0.073,-0.009,0.053,0.038,0.027,-0.022,0.101
GLB1 (UniProt P16278),0.002,-0.033,0.009,-0.015,-0.078,-0.015,0.031,0.045,0.024,0.006
GATD1 (UniProt Q8NB37),-0.104,0.022,-0.004,-0.038,-0.001,0.018,-0.014,0.052,-0.064,0.08
HADHB (UniProt P55084),0.248,0.094,0.038,-0.263,-0.026,0.217,0.17,-0.085,0.086,0.383
GHDC (UniProt Q8N2G8),-0.026,-0.127,0.021,0.061,-0.057,-0.13,0.037,0.087,0.042,0.042
IFRD2 isoform 2 (UniProt Q12894),-0.073,0.008,0.24,0,-0.278,-0.219,0.128,0.508 (active),0.037,0.336
GSR (UniProt P00390),0.023,-0.065,-0.039,-0.049,-0.032,0.015,-0.016,0.043,-0.057,0.036
HBQ1 (UniProt P09105),-0.034,-0.027,0.051,-0.023,-0.115,-0.05,0.033,0.091,0.001,-0.012
GAPVD1 isoform 6 (UniProt Q14C86),0.003,0.033,0.055,-0.021,0.047,-0.048,-0.013,-0.068,0.041,-0.025
